# According to ChEMBL document CHEMBL4513216, “Probing the Open Global Health Chemical Diversity Library for Multistage-Active Starting Points for Next-Generation Antimalarials” (ACS Infect Dis, 2020):
# About 8,600 (12%) of roughly 69,000 compounds showed an effect of 50% or more. The entries come from a sample that favours strong results as a whole.
# System: Plasmodium berghei
# Experiment: Screen against P. berghei liver stage (PbLuc), transformed with Luciferase, at 10uM
# Assay type: functional, HepG2
# Details: tested at 10 uM
row,Compound,INHIBITION [%]
1,CCN(Cc1cccc2c1OCO2)C(=O)NCCOC,31.3
2,Cn1ccn2ncc(C(=O)NCc3cccnc3N3CCCC(O)C3)c12 (stereo not given),28.8
3,Cc1ncsc1CCN(C)C(=O)CN1CCOc2ccccc2C1,40.5
4,CC(C)c1nc(C(=O)N2CCOCC2CC(=O)c2ccco2)cs1 (stereo not given),37.4
5,CCNC(=O)N1CCc2ccc(NC(=O)NCC3CC3)cc21,10.7
6,O=C(c1cc(C2CCCCC2)no1)N1C[C@H]2CC(O)C[C@H]2C1 (stereo not given in full),-15.1
7,CC(=O)N1CCC2(CC1)C(=O)N(CC1CC1)c1ccccc12,1.56
8,Cc1noc(C)c1CCC(=O)Nc1ccn(C)n1,71.2
9,Cc1nc(C)n(CC2CCCN(CCC(=O)N3CCOCC3)C2)n1 (stereo not given),-2.19
10,CCN(Cc1ccc2c(c1)OCO2)C(=O)Cn1cccnc1=O,37.9
11,Cn1cccc1C(=O)N1C[C@@H]2CCN(c3cccnc3)C[C@@H]2C1,36.9
12,Cc1nn(CC(=O)n2cccn2)c(C)c1I,8.53
13,Cn1c(CN2CCCC2)nnc1C1CCCN(C(=O)C2CCOCC2)C1 (stereo not given),70.1
14,COc1ccc2c(c1)CN(CC1CC1)C(=O)CCN2CC(C)(C)O,23.7
15,CCOCC(=O)Nc1nccn1Cc1ccc(Br)cc1,45.2
16,CC(C)Cc1nc(CN(C)CCOc2ccc(F)cc2)no1,59.4
17,Cc1noc(C)c1CN(C)CCC(=O)N1CCc2sccc2C1,0.932
18,Cc1ccsc1-c1nc(CN(C)Cc2noc(C(C)C)n2)c(C)o1,30
19,CCn1nc(C)c2nc(C)nc(NCCc3ccc(C)cc3)c21,62.7
20,CCCNS(=O)(=O)c1cc2c3c(c1)c(C)cc(=O)n3CCC2,22.85
21,Cc1nc2c(c(NC3CC3)n1)CCN(C(=O)CCO)CC2,56.7
22,COCCN1C(=O)CO[C@H]2CN(CCCc3ccccc3)C[C@H]21,51.9
23,NC(=O)C1(Cc2ccccc2-c2cncnc2)CCCNC1 (stereo not given),12.915
24,CCNc1cc2c(nn1)CCN(C(=O)CC1CCCCC1)C2,30.2
25,COCc1cnc2n1CCN(C(=O)c1ccc3ccccc3n1)C2C (stereo not given),61.1
26,O=C(c1cscn1)N1C[C@H]2CCC[C@@]2(COCc2ccccn2)C1,64.7
27,CN(C)S(=O)(=O)c1ccc(CNC(=O)c2cn3c(n2)CNCC3)cc1,39.9
28,CN1CCN(C(=O)CCc2ccccc2)Cc2cccnc21,-54.5

row,Compound,INHIBITION [%]
1,O=C1CC(c2cccnc2)c2c(sc3c2CCCC3)N1 (stereo not given),26.9
2,COCC(Nc1nc(N(C)C)nc2c1CCNCC2)c1ccccn1 (stereo not given),34.9
3,Cc1cccc(OCCN2CCCC(c3cc(C(N)=O)[nH]n3)C2)c1 (stereo not given),-46.4
4,CNC(=O)C1CN(C(=O)COc2ccccc2)Cc2cn(C)nc21 (stereo not given),42.6
5,Cc1ccc(CN2CCC3(C2)C(=O)N(CC2CC2)c2ccccc23)s1 (stereo not given),55
6,CSCC(CCO)NC(=O)Nc1ccc(Br)cc1 (stereo not given),53.8
7,Cc1ccc(CN2CCC3(CCC(=O)N3CC(=O)N(C)C)CC2)s1,-29.5
8,CO[C@H]1CN(C(=O)c2ccc3c(c2)OCO3)[C@@H]2COC[C@H]12,1.48
9,CN(C)c1ccc(C2CC(=O)Nc3c2cnn3Cc2ccco2)cc1 (stereo not given),1.45
10,COCc1ccc(C(=O)N2CC[C@@](O)(COC)C(C)(C)C2)o1,-26.2
11,COc1cc(CN2CC[C@H](NC(C)=O)[C@@H](O)CC2)ccc1F,-13.7
12,NC(=O)N1CCC(C(=O)NCc2nncn2-c2ccccc2)CC1,38.5
13,CCC(NC(=O)c1ccoc1)c1ccccc1OCC(=O)N1CCCC1 (stereo not given),29.05
14,CCC1=N[C@@]2(CC[C@@H]3CN(Cc4ccccc4F)C[C@@H]32)C(=O)N1CC,13.5
15,CC(C(=O)NCc1ccc(N2CCN(C)CC2)nc1)n1cccn1 (stereo not given),2.243
16,O=C(NCc1ccco1)[C@@H]1CCO[C@@H]2CCN(C3CCOCC3)C[C@H]21,11.3
17,COc1c(C)cnc(CN2CCCC2Cn2nc(C)nc2C)c1C (stereo not given),27.6
18,CCc1nc(CN2CCCN(C(=O)c3cnc(C)cn3)CC2)cs1,10.733
19,CN(CCC(=O)N1CCc2sccc2C1)Cc1cc(Br)cs1,19.2
20,COCc1cc(N2CCOC(c3ccc(Cl)c(Cl)c3)C2)ncn1 (stereo not given),63.1
21,COc1cccc(CC(=O)NC2CCCc3cn[nH]c32)c1 (stereo not given),33.4
22,COCCN(Cc1ccoc1)C(=O)c1ccccn1,11.8
23,O=C(c1cccnc1)N1C[C@@H](c2ccccc2)[C@@]2(CCNC2=O)C1,-0.554
24,CCS(=O)(=O)N1CCC2(CN(c3cccc(F)c3)C(=O)CN2C)C1 (stereo not given),19.4
25,CC(C)c1ccc(-n2ncc(C(=O)N(C)C3CCN(C)CC3)c2N)cc1,-29
26,O=C(CN1CCCC(c2ccn[nH]2)C1)Nc1nncs1 (stereo not given),56.3
27,CCc1nccn1CCC(=O)N1C[C@@H]2CC[C@H]1CN(C(=O)N(C)C)C2,50.2
